Bioassay records as filed in PubChem.
Sampled rows, rich in hits. Any-hit rate of the full collection: about 0.54%.
TcdB GH inh = TcdB glycohydrolase inhibitors, primary screen, biochemical, single point, plate reader; Toxin B (Clostridioides difficile), P18177; TcdB glycohydrolase enzymatic assay; inhibition, % at 9.99 µM; 350,000 tested, 0.24% active; in the data active = inhibition above about 10%
FadD28 FP inh = inhibitors of FadD28 bisubstrate probe binding, primary screen, biochemical, fluorescence polarization, single point | Mycobacterium tuberculosis FadD28 fatty-acid-AMP ligase | inhibition, % at 12.5 µM | 360,000 tested, 0.22% active | AID 588549, 2011; in the data active = inhibition above about 8.5%, passing the limit was not always enough; inconclusive = no clear call, values can overlap the other calls
BH1578 lux ind = inducers of Vibrio cholerae quorum light production without autoinducers, primary screen, BH1578 luxS cqsA deficient, single point; V. cholerae BH1578 lux reporter, luminescence, 6 h; activation, % at 18.7 µM; 350,000 tested, 0.16% active; AID 588436, 2011; in the data active = activation mostly above about 9.7%, no sharp cut-off; inconclusive = no clear call, values can overlap the other calls; inactive = mostly below about 3.7%
Mtb BioA inh = M. tuberculosis BioA enzyme inhibitors, primary screen, biochemical, plate reader, single point, HTS | 7,8-diaminopelargonic acid synthase BioA (Mycobacterium tuberculosis) | purified M. tuberculosis BioA enzyme | inhibition, % at 9.99 µM | 360,000 tested, 0.096% active | AID 602481, 2012; in the data active = inhibition above about 40%; inconclusive = no clear call, values can overlap the other calls
Numbers stand for hits; n = inactive; u = inconclusive; x = no result shown.

SMILES	TcdB GH inh	FadD28 FP inh	BH1578 lux ind	Mtb BioA inh
O=C(O)c1ccc(-c2ccc(O)c(F)c2)cc1	18	n	n	n
COC(=O)c1ccc([N+](=O)[O-])c(CS(=O)(=O)c2ccc(Cl)cc2)c1	n	n	n	n
Cc1ccc(S(=O)(=O)N2[C@@H](c3cccc(Cl)c3)C(C(=O)O)=CC[C@H]2c2cccc(Cl)c2)cc1	n	14	n	n
CCc1ccc(NC(=O)Cn2c(=O)oc3cc(S(=O)(=O)N4CCOCC4)ccc32)cc1	n	n	n	n
COc1cc(/C=C2\SC(=Nc3ccc(Cl)c(C(=O)O)c3)NC2=O)c(Br)c(Br)c1O	n	15	n	n
COc1ccc(C2(CNC(=O)c3ccc(OC)c([N+](=O)[O-])c3)CCCCC2)cc1OC	12.0	u	n	n
Cc1cccc(NC(=O)CN2C(=O)N/C(=C/c3cc(C)n(-c4ccncc4)c3C)C2=O)c1	n	11	n	n
O=C(Nc1ccc(N2CCOCC2)c(Cl)c1)c1ccc(F)cc1	17	n	n	n
O=C(Nc1ccc(S(=O)(=O)N2CCCCCC2)cc1)c1ccco1	x	n	n	n
CC(C)Cn1nc(NC(=O)c2ccco2)c2cc3ccccc3nc21	n	n	n	x
O=C(c1ccc([N+](=O)[O-])cc1)N1CCN(c2cccc3[nH]ccc23)CC1	10.0	n	n	x
CCOC(=O)c1cnc2nc(Cc3ccccc3)[nH]n2c1=O	x	n	n	n
COc1cccc(C(=O)COC(=O)c2ccc(NC(=O)c3ccccc3)cc2)c1	22	n	n	n
CN1CCN(C(CNC(=O)c2ccc(Br)o2)c2ccc(F)cc2)CC1 (configuration not stated)	12	n	n	n
CCCSc1nc2c(c(=O)[nH]c(=O)n2C)n1Cc1ccc(C)cc1	x	n	n	n
O=C(NCc1ccccc1)[C@@H]1[C@@H](CO)[C@@H]2Cn3c(ccc(/C=C/c4ccccc4)c3=O)[C@H]1N2CC1CC1	n	x	x	x
O=C(C[C@@H]1C[C@@H]2c3cc(NC(=O)c4cccnc4)ccc3O[C@@H]2[C@H](CO)O1)NCc1ccccn1	n	x	x	n
CO[C@H]1CN(C)C(=O)c2cc(NC(=O)Nc3ccccc3F)ccc2OC[C@H](C)N(C(C)=O)C[C@H]1C	n	x	x	n
Cc1ccc(S(=O)(=O)N[C@H]2C=C[C@H](CC(=O)NCc3ccncn3)O[C@@H]2CO)cc1	n	x	x	n
O=C(Cn1c(=O)oc2ccccc21)Nc1ccc(S(=O)(=O)N2CCCCC2)cc1	x	n	n	n
Cc1ccc(C)c2c1cc(C)c1nnc(SCC(=O)NCc3ccc4c(c3)OCO4)n12	10.1	n	n	x
CNC(=O)C[C@H]1CC[C@@H]2[C@@H](COc3ccc(NC(=O)c4cccc(OC)c4)cc3C(=O)N2C)O1	12	x	x	n
COc1cc(NCc2ccccc2O)c2ncccc2c1	n	12	n	n
O=c1c(O)c(-c2ccccc2)oc2cc(O)cc(O)c12	n	n	n	n
CC(=O)Nc1ccc(/C=N\NC(=O)CNS(=O)(=O)c2ccc([N+](=O)[O-])cc2)cc1	n	9.3	n	n
SMILES	TcdB GH inh	FadD28 FP inh	BH1578 lux ind	Mtb BioA inh
COc1ccc(C2C(C(C)=O)=C(C)N=c3s/c(=C\c4cc(C)n(C)c4C)c(=O)n32)c(OC)c1 (configuration not stated)	x	12	n	n
C[C@H](CO)N1C[C@H](C)[C@H](CN(C)Cc2ccc(C(=O)O)cc2)Oc2ccc(NC(=O)Cn3cnnn3)cc2C1=O	n	x	x	n
COc1ccccc1NC(=O)CN1CCOCC1	n	n	n	n
Cc1cccc(NC(=O)CN2C(=O)S/C(=C\c3ccc(O)c([N+](=O)[O-])c3)C2=O)c1	n	85	n	x
COc1ccccc1NS(=O)(=O)c1cccc(-n2c(O)c(C=Nc3ccccc3C(=O)O)c3ccccc3c2=O)c1	n	20	n	n
C[C@@H]1CN([C@H](C)CO)S(=O)(=O)c2ccc(-c3ccc(F)cc3)cc2O[C@H]1CN(C)C	n	x	x	n
Cc1ccn(CCC(=O)NC2CC(C)(C)Cc3c2cnn3-c2ccccc2C)n1 (configuration not stated)	10	n	n	n
O=C(O)c1cc(N/N=C/c2ccc(-c3ccccc3)cc2)ccc1Cl	n	19.1	n	n
COc1ccc(C2=NS(=O)(=O)N(C)C(C(=O)NCc3ccc4c(c3)OCO4)=C2)cc1	100	n	n	n
C[C@H](CO)N1C[C@H](C)[C@@H](CN(C)Cc2ccc(Cl)c(Cl)c2)Oc2ccc(NC(=O)NC3CCCCC3)cc2CC1=O	n	x	x	n
O=C(O)CC(C(=O)O)N1C(=O)/C(=C/C=C/c2ccco2)SC1=S (configuration not stated)	n	u	n	n
C[C@@H]1CN([C@H](C)CO)C(=O)c2cc(C3=CCCC3)cnc2O[C@@H]1CN(C)C(=O)Nc1ccccc1	n	x	x	n
